Laboratory results reported in PubChem BioAssay AID1117319 (Southern Research Institute, 2015).
Several values for one entry are separate records, joined by “and”; a condition that tells them apart may be missing. Identical values can stand only once. Among all 260,000 compounds or so, about 1,500 (0.58%) were called active. Inconclusive results (about 5%) are left out.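 Rule for the calls: active = inhibition above a set limit at one or more doses, reproduced on every date tested; inconclusive = results disagree between test dates, or hit never tested in dose response; inactive = the rest.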 Not all results are given here. Entries with a potency or affinity are not part of this list.

Each compound was assayed against Virion infectivity factor (Human immunodeficiency virus type 1 group M subtype B (isolate BH10)) + Virion infectivity factor (Human immunodeficiency virus type 1 group M subtype B (isolate BRU/LAI)) + Virion infectivity factor (Human immunodeficiency virus type 1 group M subtype B (isolate PCV12)) + Virion infectivity factor (Human immunodeficiency virus type 1 group M subtype B (isolate HXB2)) + DNA dC->dU-editing enzyme APOBEC-3G (Homo sapiens) (UniProt P69720+P69721+P69722+P69723+Q9HC16) (assay: inhibitors of Vif binding to APOBEC3G peptide, primary screen, biochemical, TR-FRET, GST-Vif 1-94, biotin-A3G peptide, dose response retest (AID 1117319;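 note: Vif residues 1-94 fused to GST binding biotinylated APOBEC3G peptide 110-148; 0% = full assay without inhibitor and 100% = GST in place of GST-Vif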)). Conditions: hits give high values.

inhibition, inactive:
CCc1nn2c(=O)cc(COc3ccc(/C=C4\C(=N)N5N=C(CC(C)C)SC5=NC4=O)cc3)nc2s1 9.59%
COc1ccc(OC)c(C2C(C(=O)c3cccs3)=C(O)C(=O)N2CCN(C)C)c1 (stereo unspecified) 0.56%
CN1CCN(CCCNC(=O)c2ccc(/C=C3/Sc4ccccc4N(Cc4cccc(Cl)c4)C3=O)cc2)CC1 2.32%
O=C(C1=C[C@H](c2ccc(Br)cc2)C[C@H](OCc2ccc(CO)cc2)O1)N1CCOCC1 15.5%
Clc1ncc2[nH]cnc2n1 1.24%
COc1cccc(NC2CC(=O)N(CCc3ccccc3)C2=O)c1 (stereo unspecified) 1.52%
COc1ccc(NC2CC(=O)N(CCc3ccccc3)C2=O)cc1 (stereo unspecified) 25.7%
O=C(/C=C/c1ccccc1)c1cc(Br)ccc(=O)c1O 24.6%
Cc1ccc(C(=O)C=Cc2ccc3c(c2)OCO3)c(C)c1 0.22%
O=C(/C=C/c1ccc(F)cc1)c1cc(Br)ccc1O -1.23%
Nc1ccccc1C(=O)/C=C/c1ccc2c(c1)OCO2 3.13%
COC(=O)/C=C/c1ccc2c(c1)OCO2 4.78%
O=C(/C=C/c1ccc2c(c1)OCO2)c1ccc(O)cc1O 8.42%
COC(=O)c1ccccc1NC(=O)CSc1nnc(COc2cccc(OC)c2)n1C 0.63%
COc1ccc(CNC(=O)CSc2ncnc3ccccc23)cc1OC -8.65%
COc1ccc(N2CCN(CC(=O)Nc3ccc(SC(F)F)cc3)CC2)cc1 27.3%
N#Cc1c(NC(=S)NC(=O)Cc2cccs2)sc2c1CCCCC2 12.2%
COc1ccccc1N1CCN(C(=O)COc2ccc(S(=O)(=O)NC(C)C)cc2)CC1 0.75%
CN1CCC(N(C)C(=O)COc2ccccc2Cl)CC1 -7.89%
O=C(O)COc1ccccc1-c1ccccc1 -0.72%
N#Cc1ccc(C(=O)NC2CCCc3ccccc32)cc1 (stereo unspecified) 5.64%
Cc1cn([C@H]2C[C@H](O)[C@@H](CNCc3ccc(F)c(N4CCOCC4)c3)O2)c(=O)[nH]c1=O -0.24%
CC(=O)Nc1ccccc1NC(=O)COc1cccc2ccccc12 -3.58%
COc1ccc(CCN=Cc2c(C)[nH]n(-c3ccc([N+](=O)[O-])cc3)c2=O)cc1OC 3.12%
CC(=O)Nc1ccc(S(=O)(=O)Nc2cccc(-n3cnnn3)c2)cc1 -3.6%
Cc1ccc(S(=O)(=O)Nc2cccc(-n3cnnn3)c2)cc1 -12.1%
NNC(=O)C1CC1c1ccc(Cl)cc1 (stereo unspecified) -1.47%
CC(C)NC(=O)C1CCN(C2CCN(Cc3nc(C(C)C)cs3)CC2)CC1 10.5%
CC(=O)C(Sc1nc(NC(C)(C)C)nc(N(C)C)n1)C(C)=O -1.75%
O=C(CCNS(=O)(=O)c1ccc(Br)s1)Nc1ccc(Cl)cc1 -2.43%
COC(=O)c1ccc(CC(=O)c2ccc(O)cc2O)o1 21.4%
CCOC(=O)c1ccc(CC(=O)c2ccc(O)cc2O)o1 16.6%
CCOC(=O)c1ccc(CC(=O)c2oc3cc(O)ccc3c2C)o1 29.3%
Cc1cc(O)cc(O)c1C(=O)Cc1ccccc1 31%
Cc1onc(-c2c(Cl)cccc2Cl)c1C(N)=O 3.21%
Cc1nnc(-c2cccc(Br)c2)c2cn(-c3ccc(Br)cc3)nc12 -35.9%
CC(C)Oc1cc(NC(=O)CS(=O)(=O)CC(=O)N(C)C)c(Cl)cc1Cl 4.46%
O=C(COc1ccc2c(c1)CCC2)NCc1ccccc1 6.52%
COc1ccccc1CNC(=O)COc1ccc2c(c1)CCC2 -14.6%
COc1cccc(COC(=O)C2CC(=O)N(Cc3ccccc3)C2)c1OC (stereo unspecified) 4.65%
CCOc1ccc(NC(=O)NCCCn2c(C)nc3cc(C)c(C)cc32)cc1 3.24%
Cc1cc2nc(C)n(CCCNC(=O)Nc3ccc(C#N)cc3)c2cc1C -0.77%
CCCCSc1nnc(CCCCCNC(=O)OC(C)(C)C)o1 1.82%
CN(C)S(=O)(=O)c1ccc(C(=O)OCC(=O)Nc2ccc(OC(F)F)cc2)cc1 -3.03%
NNC(=O)CCc1c[nH]c2ccccc12 1.22%
NC(=O)CCc1c[nH]c2ccccc12 14.6%
O=C(NC(=O)c1cccc(F)c1)Nc1nc(-c2ccc(F)cc2)cc(C(F)(F)F)n1 0.6%
Cc1nc([N+](=O)[O-])cn1CC(=O)c1ccc(F)cc1 -8.97%
CCn1c(SCC(=O)N2CCCc3ccccc32)nc2ccccc2c1=O -1.92%
CN(C(=O)c1ccccc1C(=O)OCC(=O)Nc1ccccc1)c1ccccc1 -8.92%
O=C(CCNS(=O)(=O)c1ccc(Br)s1)NCc1ccc2c(c1)OCO2 -6.46%
CCO[C@@H]1OC(C(=O)NCc2ccccc2)=C[C@H](c2coc3ccccc3c2=O)[C@H]1CCCO 6.31%
Cc1ccc(/C=C/C(=O)c2c(C)cc(C)[nH]c2=O)cc1 -2.58%
Cc1cc(C)c(C(=O)/C=C/c2cccs2)c(=O)[nH]1 1.47%
CCn1c(O)c(N=Nc2ccc(Cl)c(C(=O)O)c2)c2ccccc21 16%
O/N=C/c1nc2cc(Cl)ccc2o1 4.03%
CC(=O)N(C1=C(N2CCOCC2)C(=O)c2ccccc2C1=O)c1ccc(C(=O)O)cc1 14.4%
CC(=O)N(C1=C(N)C(=O)c2ccccc2C1=O)c1ccccc1 4.9%
COC(=O)c1[nH]c2c(c1C)C(=O)CC(c1ccc(OC)c(OC)c1)C2 (stereo unspecified) -9.19%
C=CC[C@@H](CC(=O)N[C@H](CO)Cc1ccccc1)C(=O)N[C@@H](COC(=O)[C@@H](CC=C)CC(=O)OC(C)(C)C)Cc1ccccc1 -0.04%
CC1=C(C(=O)Nc2ccccc2)C(c2ccc(N(C)C)cc2)NC(=O)N1 (stereo unspecified) 8.56%
CC1=C(C(=O)Nc2ccc(C)cc2)C(c2ccc(N(C)C)cc2)NC(=O)N1 (stereo unspecified) -2.24% and 24.2%
O=C(NC(C(=O)N/N=C/c1cccc2ccccc12)c1n[nH]c(=O)c2ccccc12)c1ccccc1 (stereo unspecified) 4.11%
O=[N+]([O-])c1ccc(NN=Cc2ccccc2O)nc1 7.07%
O=C(O)Cc1c(O)ccc2ccccc12 3.01%
O=C(O)Cc1ccccc1C(=O)O 0.17%
O=C(N/N=C1\CCCc2ccccc21)c1cccc([N+](=O)[O-])c1 3.37%
COC(=O)CCN(C(=O)c1ccc(N2CCCCC2)c([N+](=O)[O-])c1)c1ccccn1 -7.46%
COc1ccc(C(=O)NNC(=O)c2ccc(C)cc2)cc1S(=O)(=O)N1CCCC1 -1.1%
CCCCCC(=O)N1C[C@H](n2cc(C3CC3)nn2)[C@@H](O)C[C@@H]1c1ccc(C)cc1 -2.78%
COc1ccc(C(=O)n2nc(-c3ccccc3)nc2N)cc1OC -0.61% and -0.84%
COc1ccccc1C(=O)n1nc(-c2ccc(Cl)cc2)nc1N 20.4%
Cc1occc1C(=O)N(C)CC1CCCN(CCc2ccccc2F)C1 (stereo unspecified) 7.6%
O=C1/C(=C/c2ccco2)CCC1C1CCCC1 (stereo unspecified) 25.4%
NC(=N\N=Cc1ccco1)/C(N)=N/N=Cc1ccco1 27.4%
O/N=C1\CCCC\C1=C/c1ccccc1 5.14%
COc1ccc2c(c1)CC/C(=C/c1ccco1)C2=O 26.2%
O=C1/C(=C\c2ccccc2)CCC/C1=C/c1ccccc1 -1.78%
O=C1C(=Cc2ccco2)CCC1=Cc1ccco1 -4.11%
Cc1ccccc1C(=O)NC1CCS(=O)(=O)C1 (stereo unspecified) -1.4%
CCc1ccc(CN(C)Cc2nc(Cc3ccc(OC)c(OC)c3)no2)nc1 -3.31%
COc1ccc(OC)c(NC(=O)CCN2CCN(c3ccccc3F)CC2)c1 25.7%
Nc1nc(CN2CCCCCC2)nc(Nc2ccc(F)cc2)n1 -3.7%
COc1ccc(S(=O)(=O)CCC(=O)NC2CCCCC2)cc1 23.2%
COc1ccc(S(=O)(=O)CCC(=O)NCCc2ccc(S(N)(=O)=O)cc2)cc1 12.3%
Cc1ccc(CCNC(=O)CCS(=O)(=O)c2ccc(Br)cc2)cc1 28.3%
Cc1ccc(S(=O)(=O)CCC(=O)NCCc2ccccc2)cc1 1.3%
O=C(CCNS(=O)(=O)c1ccc(Br)cc1)NCCc1ccccc1 -1.9%
Cc1ccc(S(=O)(=O)CCC(=O)NC2CCCCC2)cc1 3.12%
CC(NS(=O)(=O)c1ccccc1)C(=O)Nc1ccc2c(c1)OCCO2 (stereo unspecified) 0.08%
CC(=O)NCCn1c(SCc2ccccc2F)nc2ccccc2c1=O -4.55%
O=C(CSc1nc2sc3c(c2c(=O)[nH]1)CCC3)NCCO -6.15%
O=C(Cc1ccccc1)Nc1ccccc1C(=O)Nc1ccccc1 9.21%
O=C(CC12CC3CC(CC(C3)C1)C2)NCc1ccccc1 0.11%
FC(F)(F)c1ccc2c(c1)NCC1CCCN21 (stereo unspecified) 32.5%
O=C1Nc2ccccc2N2CCCC12 (stereo unspecified) -3.06%
